In PubChem BioAssay (NCATS):
Inconclusive results are not listed. Entries that show only a call come without a potency. Activity calls are given as the source filed them. The call rests on the fitted dose curve; in most records, active means well fitted inhibition curve with a large enough effect; inconclusive means small, poorly fitted or top-dose-only effect; inactive means no such curve, though single readings can be large or run the other way.

How the values were obtained:
[1] = test system: Zika virus NS2B-NS3 protease (unlinked complex); test: Primary screen GU Rhodamine qHTS for Zika virus inhibitors: Unlinked NS2B-NS3 protease assay (AID 1347159); further: nearly all actives have a fitted effect of over 60% in size
How it was run: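 Unlinked NS2B/NS3, 25 nM; Rhod110 peptide, 1.5 microM; compounds, up to 114 microM. Reaction run 15 min at RT in 10 mM Tris-HCl pH 8.0, 0.01% Tween 20; kinetic fluorescence change fitted with a 4-parameter Hill model.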

[2] = test system: Zika virus NS2B-NS3 protease (linked construct); test: Primary screen NINDS Rhodamine qHTS for Zika virus inhibitors (AID 1347160); further: nearly all actives have a fitted effect of over 55% in size
How it was run: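 Single-chain NS2B-NS3 protease, 25 nM, pH 8.0; compounds preincubated 15 min. Activity: Rhodamine110 release from 1.5 microM substrate over 15 min, room temperature, data fitted to 4-parameter Hill.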
Potency means the concentration at half of the fitted maximal effect.

SMILES	Potency [1]	Potency [2]	activity change, negative = inhibition [1]
CCCCCOC(=O)Nc1nc(=O)n(C2O[C@H](C)[C@@H](O)[C@H]2O)cc1F (stereo not given in full)	inactive	inactive	
CCCCC(=O)N1c2ccccc2NC2=C(C(=O)CCC2)C1c1ccccc1Cl (stereo not given)	inactive	inactive	
Cc1nc2ccccc2c(-c2ccc3c4c(ccnc24)CCO3)c1[C@H](OC(C)(C)C)C(=O)O	inactive	inactive	
O=C(O)/C=C/c1ccc(O[C@@H]2O[C@H](CO)[C@@H](O)[C@H](O)[C@H]2O)cc1	inactive	inactive	
C[C@@]1(C(=O)O)CCC[C@@]2(C)C3=CC[C@H]4C[C@@]3(CC[C@H]12)CC4(O)CO (stereo not given in full)	inactive	inactive	
COc1ccc(/C=C/C(=O)N2CCCC2)cc1	inactive	inactive	
Cc1nnc(-c2ccc3occ(-c4ccc(S(C)=O)cc4)c3c2)o1 (stereo not given)	inactive	inactive	
C/C=C(\C)C(=O)OCC1OC(OCC2OC(OC3(CO)OC(CO)C(O)C3O)C(O)C(O)C2O)C(O)C(O)C1O (stereo not given)	inactive	inactive	
Cc1ccc(COC(=O)N2CC[C@@H](CNc3ncccn3)[C@@H](F)C2)cc1	inactive	inactive	
CC1(C)CC2C(O)C3=C(CC(C)(O)C2C1)C(=O)OC3 (stereo not given)	inactive	inactive	
C=C1CC[C@@H]2[C@@](C)(CO[C@@H]3O[C@H](CO)[C@@H](O)[C@H](O)[C@H]3O)[C@H](O)CC[C@@]2(C)[C@@H]1CC/C(C)=C/CO[C@@H]1O[C@H](CO)[C@@H](O)[C@H](O)[C@H]1O	inactive	inactive	
NC(=O)NCCCC(NC(=O)Cc1ccccc1)C(=O)O (stereo not given)	inactive	inactive	
O=C(Cc1ccc(Cl)cc1)Nc1cnccc1C(=O)O	inactive	inactive	
CC(C)(O)C1OC1C1=CC(=O)C2(C)OC2C1O (stereo not given)	inactive	inactive	
Cc1occc(=O)c1O[C@@H]1O[C@H](COC(=O)CC(C)(O)CC(=O)O)[C@@H](O)[C@H](O)[C@H]1O (stereo not given in full)	inactive	inactive	
CCC(C)C1NC(=O)C2C(C)CCN2C(=O)C(CC(O)CO)OC(=O)CCNC(=O)C(C)N(C)C(=O)C(C(C)C)N(C)C1=O (stereo not given)	inactive	inactive	
CC(C)=C1C[C@@]2(C)C(=CC1=O)CC[C@@H](O)[C@@H]2C	inactive	inactive	
COc1cc(/C=C/C(=O)O[C@@H]2C[C@@](O)(C(=O)O)C[C@@H](O)[C@@H]2O)ccc1O	inactive	inactive	
CC(=O)OC12CC(C)C(O)C1/C=C(/COC1OC(CO)C(O)C(O)C1O)CCC1C(/C=C(\C)C2=O)C1(C)C (stereo not given)	inactive	inactive	
CC(C)=CCC[C@](C)(O[C@@H]1O[C@H](CO[C@@H]2O[C@@H](CO)[C@H](O)[C@H]2O)[C@@H](O)[C@H](O)[C@H]1O)[C@H]1CC[C@]2(C)[C@@H]1[C@H](O)C[C@@H]1[C@@]3(C)CC[C@H](O[C@@H]4O[C@H](CO)[C@@H](O)[C@H](O)[C@H]4O[C@@H]4O[C@H](CO)[C@@H](O)[C@H](O)[C@H]4O)C(C)(C)[C@@H]3CC[C@]12C	inactive	inactive	

SMILES	Potency [1]	Potency [2]	activity change, negative = inhibition [1]
O=C(COCC(=O)N1CCN(C(c2ccccc2)c2ccccc2)CC1)Nc1ccc(Cl)cc1C(=O)O	11.2 µM (active)	12.6 µM (active)	
CC(O)C(O)/C=C/C=C/C(=O)O[C@@H]1C=C(C(=O)O)[C@](O)(CO)[C@@]2(C)CCCC(C)(C)[C@H]12 (stereo not given in full)	inactive	inactive	
CC1CC(=O)C2C(O)(C1)CC(O)C13OC1c1c(O)cccc1C(=O)C23O (stereo not given)	inactive	inactive	
NCCCCN(Cc1nc2ccccc2[nH]1)[C@H]1CCCc2cccnc21	inactive	inactive	
C[C@@H]1O[C@@H](O[C@@H]2[C@@H](O)[C@H](O[C@@H]3[C@@H](O)[C@@H](O)[C@H](O[C@H]4[C@H](OC(=O)[C@]56CCC(C)(C)C[C@H]5C5=CCC7[C@@]8(C)C[C@H](O)[C@H](O[C@@H]9O[C@H](C(=O)O)[C@@H](O)[C@H](O)[C@H]9O)[C@@](C)(CO)C8[C@H](O)C[C@@]7(C)[C@]5(C)C[C@H]6O)O[C@@H](CO)[C@@H]4O)O[C@H]3C)OC[C@H]2O)[C@H](O)[C@H](O)[C@H]1O (stereo not given in full)		inactive	24.9% [at 19.1 µM] (inactive)
CC(=O)OCC1OC(O[C@H]2CC[C@@]3(C)C(CC[C@]4(C)C3CC=C3[C@@H]5CC(C)(C)CC[C@]5(C(=O)O)CC[C@]34C)[C@]2(C)CO)C(O)C(O)C1OC1OC(C)C(O)C(OC2OCC(O)C(O)C2O)C1O (stereo not given in full)	inactive	inactive	
C[C@H]1[C@@H](O)[C@H](O)C2[C@]3(C)C([C@@H](O)[C@H]4OC(=O)[C@@H]1[C@@]24C)[C@](C)(O)C=C[C@H]3O[C@@H]1O[C@H](CO)[C@@H](O)[C@H](O)[C@H]1O (stereo not given in full)	inactive	inactive	
COc1cc(C(C)=O)ccc1O[C@@H]1O[C@H](CO)[C@@H](O)[C@H](O)[C@H]1O	inactive	inactive	
CCNC(=O)C1CC(F)(c2ccc(CN3CCCC3)c(F)c2)C1 (stereo not given)	inactive	inactive	
CCCN1CCC[C@@H](c2cccc(S(C)(=O)=O)c2)C1	inactive	inactive	
Cc1ccccc1N1CCN(S(=O)(=O)C[C@]23CC[C@H](C[C@@H]2NC(=O)[C@@H](N)CCS(C)(=O)=O)C3(C)C)CC1	inactive	inactive	
CC1=CC(=O)C2C(C)(C)CCC[C@]2(C)[C@H]1CC[C@H](C)CC(=O)O (stereo not given in full)	inactive	inactive	
COc1cc(/C=C/C(=O)O[C@H]2C[C@@H]3C(C(=O)O)=CO[C@@H](O[C@@H]4O[C@H](CO)[C@@H](O)[C@H](O)[C@H]4O)[C@@H]3[C@H]2C)ccc1O	inactive	inactive	
CCCO[C@@H]1O[C@H](CO)[C@@H](O)[C@H](O)[C@H]1O[C@@H]1OC[C@@H](O)[C@H](O)[C@H]1O	inactive	inactive	
C/C(CO)=C1/CCC23COC(C2)C(O)(C(=O)O)CCC13 (stereo not given)	inactive	inactive	
COC(=O)C(CC1(O)c2ccccc2N2C(=O)C(C)(C)N(O)C21)n1cnc2ccccc2c1=O (stereo not given)	inactive	inactive	
C=C1[C@@H]2CC[C@@]3(C)[C@H](c4ccoc4)OC(=O)C[C@]13O[C@H]1CC(=O)C(C)(C)[C@H](C(O)C(=O)OC)[C@]12C (stereo not given in full)	inactive	inactive	
CC(=O)OCC1=C[C@@H]2OC(=O)C3=CO[C@@H](O[C@@H]4O[C@H](CO)[C@@H](O)[C@H](O)[C@H]4O)[C@H]1[C@@H]32	inactive	inactive	
CC(C)C1NC(=O)C(CC2(O)c3ccccc3N3C(=O)C(Cc4ccccc4)NC32)NC1=O (stereo not given)	inactive	inactive	
C=CCc1ccc(O[C@@H]2O[C@H](CO)[C@@H](O)[C@H](O)[C@H]2O)c(O[C@@H]2O[C@H](CO)[C@@H](O)[C@H](O)[C@H]2O)c1	inactive	inactive	

SMILES	Potency [1]	Potency [2]	activity change, negative = inhibition [1]
CC(C)c1c(NC(=O)Nc2ccc(Cl)cc2)c(=O)n(-c2ccccc2)n1C	inactive	inactive	
COC(=O)C1=CO[C@@H](O[C@@H]2O[C@H](CO)[C@@H](O)[C@H](O)[C@H]2O)[C@@H]2[C@@H](C)[C@@H](O)C(O)[C@H]12 (stereo not given in full)	inactive	inactive	
COC(=O)[C@H](Cc1ccc([N+](=O)[O-])cc1)NC(=O)c1cccc2ccccc12	inactive	inactive	
C=C1C2(C)CC3C4(C)C=CC(=O)OC(C)(C)C4CCC3(C)C1(C(=O)OC)C(=O)C(C)(O)C2=O (stereo not given)	inactive	inactive	
NC[C@@H]1O[C@@H](O[C@@H]2[C@@H](O[C@@H]3O[C@H](CO)[C@@H](O)[C@H]3O)[C@H](O)[C@@H](N)C[C@H]2N)[C@@H](N)[C@H](O)[C@H]1O		inactive	6.33% [at 19.1 µM] (inactive)
COc1cc(C(CO)C(OC2OC(CO)C(O)C(O)C2O)c2ccc(O)c(OC)c2)ccc1O (stereo not given)	inactive	inactive	
COc1cc(C(=O)OC[C@H]2O[C@@H](OC(C)(C)C(=O)O)[C@H](O)[C@@H](O)[C@@H]2O)cc(OC)c1O	inactive	inactive	
Cc1cc(CNC(=O)c2cc(C(=O)NCc3ccc(F)c(C)c3)ncn2)ccc1F	inactive	inactive	
O=C(/C=C/c1ccc(O)cc1)OC[C@H]1O[C@@H](O/C(=C\c2ccccc2)C(=O)O)[C@H](O)[C@@H](O)[C@@H]1O	inactive	inactive	
CC1=C2C(=O)C=C(CO[C@@H]3O[C@H](CO)[C@@H](O)[C@H](O)[C@H]3O)[C@@H]2[C@H]2OC(=O)[C@H](C)[C@@H]2CC1	inactive	inactive	
CC1(C)CC[C@]2(C(=O)O)CC[C@]3(C)C(=CCC4[C@@]5(C)C(=O)C[C@H](O)[C@@](C)(CO)C5CC[C@]43C)[C@@H]2C1 (stereo not given in full)	inactive	inactive	
C/C=C(\C)C(=O)OC[C@H]1O[C@H](O[C@H]2O[C@H](CO)[C@@H](O)[C@H](O)[C@H]2O[C@@H]2O[C@H](CO)[C@@H](O)[C@H](O)[C@H]2O)[C@H](O[C@@H]2O[C@H](CO)[C@@H](O)[C@H](O)[C@H]2O)[C@@H](O)[C@@H]1O	inactive	inactive	
FC(F)(F)Oc1ccc(-c2ccc3nnc(C(F)(F)F)n3c2)cc1	inactive	inactive	
CCCC(C(=O)O)c1c(C)nc2ccc(Cl)cc2c1-c1ccccc1 (stereo not given)	31.6 µM (active)	14.1 µM (active)	
CC1CCCCCCCc2cc(O)cc(O)c2C(=O)O1 (stereo not given)	39.8 µM (active)	15.8 µM (active)	
C=C(C)[C@@H]1CC[C@]2(C(=O)O)CC[C@]3(C)[C@H](CCC4[C@@]5(C)CCC(=O)C(C)(C)C5C(O)C[C@]43C)C12 (stereo not given in full)	inactive	inactive	
COC(=O)C(Cc1ccccc1)NC(=O)c1ccccc1 (stereo not given)	inactive	inactive	
COc1ccc(C(=O)NCc2cc(C(C)C)no2)cc1OC1CCN(C)CC1	inactive	inactive	
c1ccc2c(Nc3nnc(-c4ccncc4)s3)cccc2c1	inactive	inactive	
C=CCC1=C[C@]2(OC)[C@H](C)[C@@H](c3ccc(OC)c(OC)c3)O[C@]2(OC)CC1=O	inactive	inactive	
